The source of these data is PubChem BioAssay (Tox21).

Assay [1] in a line: qHTS assay to identify small molecule antagonists of the estrogen related receptor (ERR) signaling pathway from Tox21 library - cell viability counter screen (AID 1224834). Note: nearly all actives have a fitted effect of over 30% in size. In a few lines:
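After 17.5 h of compound exposure at 37 C, ERR cells are incubated with CellTiter-Fluor for 30 min and fluorescence intensity serves as the viability measure.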

Assay [2] has as its target Luciferin 4-monooxygenase (Photinus pyralis) (UniProt P08659). Nature of the assay: qHTS assay to identify small molecule inhibitors of firefly luciferase (AID 1224835). Note: nearly all actives have a fitted effect of over 25% in size. Note: potency is the fitted concentration of half-maximal effect. A digest of the protocol:
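Biochemical qHTS: compounds run as interplate titrations against purified firefly enzyme, with D-luciferin and ATP each at its KM concentration. Light output recorded by CCD imaging.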

Assay [3] can be described thus: qHTS assay to identify small molecule agonists of the constitutive androstane receptor (CAR) signaling pathway - cell viability counter screen (AID 1224836). Note: nearly all actives have a fitted effect of over 45% in size. A digest of the protocol: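 HepG2 cells stably carrying hCAR and a CYP2B6-2.2kb reporter were plated 4 h, then given compounds at 15 concentrations plus PK11195 (final 0.75 uM). After 23 h at 37 C, viability was read by CellTiter-Fluor fluorescence.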

A short description of assay [4]: qHTS assay to identify small molecule antagonists of the constitutive androstane receptor (CAR) signaling pathway - cell viability counter screen (AID 1224837). Note: nearly all actives have a fitted effect of over 45% in size. A digest of the protocol:
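Counter screen run in HepG2-CYP2B6-hCAR cells: 4 hr settle, compound titration (15 concentrations) with 50 nM CITCO, 23 hr at 37 C/5% CO2, CellTiter-Fluor fluorescence.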

Assay [5] has as its target Nuclear receptor subfamily 1 group I member 3 (Homo sapiens) (UniProt Q14994). The assay is described as follows: qHTS assay to identify small molecule antagonists of the constitutive androstane receptor (CAR) signaling pathway (AID 1224838). Note: nearly all actives have a fitted effect of over 40% in size. A digest of the protocol: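 Cell line: HepG2 double-stable for hCAR and CYP2B6-2.2kb reporter. Agonist: CITCO, 50 nM final. Compounds: 15 concentrations, 24 h, 37 C. Detection: ONE-Glo luminescence.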

For assay [6] the target is unchanged. Nature of the assay: qHTS assay to identify small molecule agonists of the constitutive androstane receptor (CAR) signaling pathway (AID 1224839). Note: nearly all actives have a fitted effect of over 15% in size. Note: potency is the fitted concentration of half-maximal effect. A digest of the protocol:
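HepG2 cells stably expressing hCAR and a CYP2B6-2.2kb luciferase reporter were treated with compounds at 15 concentrations plus 0.75 uM PK11195 (final) for 24 h at 37 C; luminescence was read after ONE-Glo addition.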

Assay [7] is described as follows: qHTS assay to identify small molecule antagonists of the estrogen related receptor signaling pathway with the pleiotropic PPARgamma coactivator (PGC) from Tox21 10K library - cell viability counter screen (AID 1224840; active = well fitted cell-killing curve with a large enough effect in the repeat runs, not every such curve was filed as active; note: nearly all actives have a fitted effect of over 40% in size). A digest of the protocol:
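Following seeding of 2,000 PGC/ERR cells/well and 6 hours' incubation, test compounds were delivered in DMSO. The plates then sat 17.5 hours at 37 C before a fluorogenic live-cell protease reagent (CellTiter-Fluor) was read after 30 min.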

Assay [8] concerns the target Thyrotropin receptor (Homo sapiens) (UniProt P16473). Nature of the assay: qHTS assay to identify small molecule agonists of the thyroid stimulating hormone receptor (TSHR) signaling pathway (AID 1224843; calls by dose curve; note: nearly all actives have a fitted effect of over 45% in size). In a few lines: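 TSHR-HEK293 cells in agonist mode, 30 min room-temperature step, then cAMP measured by competitive HTRF (cAMP-d2 with anti-cAMP cryptate) after 1 h at room temperature. Tested at 15 concentrations in triplicate.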

Assay [9] is described as follows: qHTS assay to identify small molecule agonists of the hypoxia (HIF-1) signaling pathway - cell viability counter screen (AID 1224844; calls by dose curve; note: nearly all actives have a fitted effect of over 50% in size; note: potency is the fitted concentration of half-maximal effect). A digest of the protocol:
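Cells (HRE-bla ME-180, 2,000 per well) sat 5 hrs at 37C, got compound for 17 hrs, were read for CCF4-AM FRET, and were finally lysed with CellTiter-Glo for a 30 min room-temperature luminescence read.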

The nature of assay [10]: qHTS assay to identify small molecule agonists of H2AX (AID 1224845; active = well fitted activation curve with a large enough effect in the signal ratio in the repeat runs, not every such curve was filed as active; the % refers to the signal ratio). A digest of the protocol: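 Wild-type CHO-K1 cells, plated overnight, exposed 3hr at 37C to 15 concentrations (0.76% DMSO final). Lysed, then HTRF anti-pH2AX (S139) cryptate and anti-H2AX-d2 antibodies, 24 hr room temperature; 665/620 nm emission read.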
The nature of assay [11]: qHTS assay to identify small molecule agonists of the hypoxia (HIF-1) signaling pathway (AID 1224846; active = well fitted activation curve with a large enough effect in the signal ratio in the repeat runs, not every such curve was filed as active; the % refers to the signal ratio). In a few lines:
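A low-serum medium (0.5% dialyzed FBS) holding 2,000 HRE-bla ME-180 cells per well is preincubated for 5 hrs, dosed with compounds by pintool, and kept a further 17 hrs at 37C, 5% CO2 before CCF4-AM FRET detection of beta-lactamase.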

Assay [12] can be described thus: qHTS assay to identify small molecule agonists of H2AX - cell viability counter screen (AID 1224847; calls by dose curve; note: top concentration of the series differs between compounds; nearly all actives have a fitted effect of over 30% in size). In a few lines:
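Wild-type CHO-K1 cells (10% FBS medium) were plated overnight at 37C, exposed to compounds at 15 concentrations for 3 hr at 37C (0.76% DMSO final), and viability was read as CellTiter-Glo luminescence after 30 min at room temperature.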

Assay [13] can be described thus: qHTS RealTime-Glo MT Cell Viability Assay in HepG2 cells - 24 hour (AID 1224867). Note: nearly all actives have a fitted effect of over 50% in size. A digest of the protocol:
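Luminescence read-out: viable HepG2 cells reduce a prosubstrate to a NanoLuc substrate, giving a signal proportional to live cell number. Reads taken at 0, 8, 16, 24, 32 and 40 h of compound exposure at 37 C.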

A short description of assay [14]: qHTS RealTime-Glo MT Cell Viability Assay in HEK293 cells - 32 hour (AID 1224868). Note: top concentration of the series differs between compounds; nearly all actives have a fitted effect of over 50% in size. A digest of the protocol:
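Nonlytic real-time viability readout: viable cells convert prosubstrate to NanoLuc substrate, giving luminescence proportional to live cell number. HEK293, 600 cells/well, compound added after 5 h, continuous culture at 37 C.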

A short description of assay [15]: A CellTox Green Cytotoxicity Assay to monitor cytotoxicity in HEK293 cells - 0 hour (AID 1224869). Note: nearly all actives have a fitted effect of over 50% in size. Note: potency is the fitted concentration of half-maximal effect. In a few lines:
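Fluorescence intensity, read at 0, 8, 16, 24, 32 and 40 h of compound treatment, reflected dye binding to DNA of dead HEK293 cells; compounds (23 nL, DMSO) were added 5 h after plating cells with reagent.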

A short description of assay [16]: qHTS assay to identify small molecule antagonists of the estrogen related receptor signaling pathway with the pleiotropic PPARgamma coactivator (PGC) from Tox21 10K library (AID 1224841; call rule not given here). A digest of the protocol:
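qHTS antagonist format: PGC/ERR cells, 2k/well, compound in DMSO by pin transfer after 6 h attachment, 18 h treatment at 37 C, One-Glo luminescence read at 30 min.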

A short description of assay [17]: qHTS assay to identify small molecule agonists of the estrogen related receptor signaling pathway with the pleiotropic PPARgamma coactivator (PGC) from Tox21 10K library (AID 1224842). Note: nearly all actives have a fitted effect of over 15% in size. Note: potency is the fitted concentration of half-maximal effect. A digest of the protocol:
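PGC/ERR reporter cell line, 2,000 cells per well, incubated 6 h at 37 C before 23 nL compound in DMSO was added. After 18 h at 37 C, One-Glo luminescence read following 30 min at room temperature.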

A short description of assay [18]: qHTS assay to identify small molecule antagonists of the estrogen related receptor (ERR) signaling pathway from Tox21 library (AID 1224848). Note: nearly all actives have a fitted effect of over 50% in size. In a few lines:
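ERR reporter cell line (from NTP) seeded 2,000 cells/well, rested 6 h at 37 C/5% CO2, then pin-dosed with compounds in DMSO. After 18 h at 37 C, ONE-Glo added; luminescence read after 30 min at room temperature.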

Assay [19] is described as follows: qHTS assay to identify small molecule agonists of the estrogen related receptor (ERR) signaling pathway from Tox21 library (AID 1224849; calls by dose curve; note: nearly all actives have a fitted effect of over 15% in size). The note with it: ERR reporter cell line, ONE-Glo luciferase, 18 h; at 92.4 µM (top of the series). In a few lines: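 Screening used an NTP-provided ERR luciferase cell line. Compounds in DMSO were added 6 h after seeding and left 18 h at 37 C before a 30 min ONE-Glo step and luminescence reading.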

The structures appear in SMILES notation. Values joined by “and” are separate entries in the source; they are usually repeats but may differ in a detail not shown here. Identical values can stand only once. Records with an inconclusive call do not appear. More than one record can exist for a structure, and the calls need not agree. Active and inactive are the calls of the source. Unless noted, calls come from the whole dose curve; as a rule, active = well fitted curve in the direction sought with a large enough effect in the repeat runs; inconclusive = weak or mixed curves; inactive = no such curve, though single readings can be large; an effect the other way counts as inactive or inconclusive.
% is set by controls: 0 for no effect and ±100 for the full control effect.

Nuclear receptor subfamily 1 group I member 3 (Homo sapiens), sequence (Q14994 whole entry, looked up): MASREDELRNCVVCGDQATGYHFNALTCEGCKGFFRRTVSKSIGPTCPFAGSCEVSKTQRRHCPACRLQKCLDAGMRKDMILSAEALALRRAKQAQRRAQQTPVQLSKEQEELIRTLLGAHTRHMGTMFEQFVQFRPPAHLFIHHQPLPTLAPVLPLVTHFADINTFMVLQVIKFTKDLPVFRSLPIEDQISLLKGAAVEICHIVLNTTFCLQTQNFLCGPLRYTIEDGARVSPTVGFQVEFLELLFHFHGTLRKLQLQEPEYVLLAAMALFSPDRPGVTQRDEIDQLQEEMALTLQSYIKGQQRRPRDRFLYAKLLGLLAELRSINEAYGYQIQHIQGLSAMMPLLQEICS
Thyrotropin receptor (Homo sapiens), sequence (P16473 whole entry, looked up): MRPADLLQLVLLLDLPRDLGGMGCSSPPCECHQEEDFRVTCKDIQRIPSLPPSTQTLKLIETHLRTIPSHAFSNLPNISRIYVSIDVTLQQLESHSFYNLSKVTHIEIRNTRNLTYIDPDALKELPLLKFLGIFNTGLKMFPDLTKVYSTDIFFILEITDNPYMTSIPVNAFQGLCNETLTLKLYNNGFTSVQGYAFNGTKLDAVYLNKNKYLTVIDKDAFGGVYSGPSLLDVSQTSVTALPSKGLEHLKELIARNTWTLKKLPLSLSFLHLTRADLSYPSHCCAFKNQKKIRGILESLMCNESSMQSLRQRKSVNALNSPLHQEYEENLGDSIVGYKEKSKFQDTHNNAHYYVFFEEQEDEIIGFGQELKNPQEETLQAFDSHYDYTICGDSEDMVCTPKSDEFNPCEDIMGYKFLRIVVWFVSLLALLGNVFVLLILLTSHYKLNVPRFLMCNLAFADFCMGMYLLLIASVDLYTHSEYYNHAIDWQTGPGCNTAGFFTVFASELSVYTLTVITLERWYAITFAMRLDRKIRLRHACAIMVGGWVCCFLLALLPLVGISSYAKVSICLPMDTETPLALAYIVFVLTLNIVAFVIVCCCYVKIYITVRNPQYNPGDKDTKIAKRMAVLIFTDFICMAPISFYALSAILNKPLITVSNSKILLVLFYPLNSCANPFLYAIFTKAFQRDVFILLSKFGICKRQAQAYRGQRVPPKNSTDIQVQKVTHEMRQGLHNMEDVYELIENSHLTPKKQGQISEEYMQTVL
Luciferin 4-monooxygenase (Photinus pyralis), sequence (P08659 whole entry, looked up): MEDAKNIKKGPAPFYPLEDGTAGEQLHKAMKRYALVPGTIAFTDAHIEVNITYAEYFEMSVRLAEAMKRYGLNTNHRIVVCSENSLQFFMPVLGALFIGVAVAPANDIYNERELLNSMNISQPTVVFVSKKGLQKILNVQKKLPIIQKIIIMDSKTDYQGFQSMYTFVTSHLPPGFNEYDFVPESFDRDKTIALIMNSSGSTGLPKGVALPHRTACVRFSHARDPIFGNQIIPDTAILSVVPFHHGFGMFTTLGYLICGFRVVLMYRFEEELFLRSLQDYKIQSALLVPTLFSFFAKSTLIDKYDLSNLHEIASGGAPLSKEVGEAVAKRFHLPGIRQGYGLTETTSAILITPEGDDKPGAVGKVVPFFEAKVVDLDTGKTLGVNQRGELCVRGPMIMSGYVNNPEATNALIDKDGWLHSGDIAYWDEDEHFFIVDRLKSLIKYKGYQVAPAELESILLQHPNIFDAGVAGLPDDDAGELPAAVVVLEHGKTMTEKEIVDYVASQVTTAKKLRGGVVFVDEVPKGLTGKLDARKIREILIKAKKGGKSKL

On to `CC[Si](OC(C)=O)(OC(C)=O)OC(C)=O`, for which the Potency entry in assay [1], in assay [2], in assay [3], in [4], in assay [5] and in assay [6] was “inactive” each time. Further, the Potency entry in assay [7], in [8], in [9], in [10], in assay [12] and in [13] was “inactive” in each case. Further, the Potency result in assay [14] and in assay [15] was “inactive” in each case. The outcome in assay [11] was inactive.

On to `c1ccc2ccccc2c1`, for which the Potency result in assay [1], in assay [2], in [3], in assay [4], in [7] and in assay [16] was “inactive” each time. For the same molecule, the Potency entry in [17], in assay [8], in assay [9], in assay [10], in assay [12] and in assay [18] was “inactive” each time. Also, the Potency entry in assay [13] and in assay [14] was “inactive” each time. Moreover, in assay [11], the call was inactive. Moreover, the activity change, positive = activation in assay [19] was 7.43% (inactive) and 7.09% (inactive).

As to `CCOC(=O)C1OC1c1ccccc1` (stereo not given), the Potency result in assay [1], in assay [2], in assay [3], in assay [4], in [5] and in assay [6] was “inactive” in each case. The Potency entry in [7], in assay [9], in [10], in assay [12], in [13] and in assay [15] was “inactive” each time. In addition, the outcome in [11] was inactive.

Turning to `C=C(C)C(=O)OCC(CC)(COC(=O)C(=C)C)COC(=O)C(=C)C`, the Potency entry in assay [1], in [2], in assay [3], in [4], in [5] and in assay [6] was “inactive” in each case. The Potency result in assay [7], in assay [8], in assay [9], in [10], in assay [13] and in [14] was “inactive” throughout. Also, the outcome in assay [11] was inactive. In addition, the Potency entry in [15] was “inactive and 42.9 µM (active)”.

In the case of `NS(=O)(=O)c1cc2c(cc1Cl)NC=NS2(=O)=O`, the Potency entry in assay [1], in assay [2], in assay [3], in assay [4], in assay [5] and in assay [7] was “inactive” in each case. In addition, the Potency result in [8], in assay [9], in assay [10], in assay [12], in assay [13] and in [14] was “inactive” throughout. The Potency result in assay [15] is “inactive”. In addition, in assay [11], the molecule was classed as inactive.

Take `CC1CC(OC(=O)c2ccccc2O)CC(C)(C)C1` (stereo not given): the Potency result in assay [1], in [2], in assay [3], in [4], in [5] and in [6] was “inactive” throughout. In addition, the Potency entry in assay [7], in assay [8], in assay [10], in assay [12], in assay [13] and in assay [14] was “inactive” in each case. In addition, in [15], the Potency result was “inactive”. Moreover, in assay [9], the Potency is 48.5 µM (active) and inactive.

Take `O=C(c1ccc(O)cc1)c1ccc(O)cc1O`: the Potency entry in assay [1], in assay [3], in [4], in assay [5], in [7] and in assay [8] was “inactive” each time. The Potency entry in assay [10], in assay [13], in assay [14] and in assay [15] was “inactive” in each case. In addition, the Potency in assay [2] was 71.8 µM (active) and 39.9 µM (active); in [6], 27.6 µM (active) and 54.5 µM (active). For the same molecule, the molecule was classed as inactive in assay [11].

On to `COC(=O)c1ccccc1O`, for which the Potency result in assay [1], in assay [3], in assay [4], in assay [7], in [16] and in assay [8] was “inactive” each time. Besides, the Potency result in assay [9], in assay [10], in [12], in assay [18], in assay [13] and in assay [14] was “inactive” in each case. Also, the Potency was 63.5 µM (active) and inactive in assay [2]; 21.7 µM (active) and inactive in [17]. In addition, the molecule was classed as inactive in assay [11]. Besides, the activity change, positive = activation in [19] was 19.3% (active) and 7.16% (inactive).
